Measured values published in PubChem BioAssay AID763 (NMMLSC, 2007).
A number with no mark means an inactive call. No rule for the calls is given here.

Biological target: fMet-Leu-Phe receptor (Homo sapiens) (UniProt P21462)
Experiment: human FPR1 ligand displacement single-point test – cell-based, single concentration, selectivity assay for FPRL1 ligand SAR project, SAR follow-up (AID 763)
Conditions: FPR1-expressing cells, fluorescent ligand binding inhibition, hits give high values; at 5.4 µM unless noted

fMet-Leu-Phe receptor (Homo sapiens), sequence (P21462 whole entry, looked up): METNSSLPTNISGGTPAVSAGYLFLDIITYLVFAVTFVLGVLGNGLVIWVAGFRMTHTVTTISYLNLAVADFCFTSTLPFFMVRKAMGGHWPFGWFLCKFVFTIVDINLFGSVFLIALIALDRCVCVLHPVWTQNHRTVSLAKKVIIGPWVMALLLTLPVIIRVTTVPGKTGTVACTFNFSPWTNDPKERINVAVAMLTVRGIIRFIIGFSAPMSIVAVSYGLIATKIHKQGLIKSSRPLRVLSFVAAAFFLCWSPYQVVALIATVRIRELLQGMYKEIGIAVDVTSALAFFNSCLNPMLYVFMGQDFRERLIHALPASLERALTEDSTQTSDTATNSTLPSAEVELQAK

Row | Compound | inhibition
1 | CCOC(=O)N1CCN(c2nc(-c3cccc(OC)c3)cc(C(F)(F)F)n2)CC1 | -33.9%
2 | COc1ccc(-c2cn3cccnc3n2)cc1NC(=O)C1CC1 | -2.9% [at 7.2 µM]
3 | CC(N)C(=O)N1CCN(c2nc(-c3ccccc3)c3cc([N+](=O)[O-])ccc3n2)CC1 (stereo not drawn) | -1.4% [at 5.5 µM]
4 | COc1ccc(-c2cn3cccnc3n2)cc1NC(=O)c1ccccc1 | -4.9% [at 6.5 µM]
5 | COc1ccc(-c2cn3cccnc3n2)cc1NC(=O)c1cccc(Cl)c1 | 3.4% [at 5.9 µM]
6 | COc1ccc(C2CC(=O)c3cnc(N4CCN(Cc5ccc6c(c5)OCO6)CC4)nc3C2)cc1 (stereo not drawn) | 0.4% [at 4.7 µM]
7 | COc1ccc(-c2cn3cccnc3n2)cc1NC(=O)c1c(-c2ccccc2Cl)noc1C | 2.7% [at 4.8 µM]
8 | COc1cccc(-c2cc(C(F)(F)F)nc(N3CCN(C)CC3)n2)c1 | 1.9% [at 6.3 µM]
9 | Clc1cccc(-c2nc(N3CCN(c4ccccn4)CC3)nc3c2COc2ccccc2-3)c1 | 1.7% [at 4.9 µM]
10 | COc1ccc(-c2cc(C(F)(F)F)nc(N3CCN(C)CC3)n2)cc1 | 2.1% [at 6.3 µM]
11 | COc1ccc(-c2cn3cccnc3n2)cc1NC(=O)Cc1ccc(Cl)cc1 | 8% [at 5.7 µM]
12 | COc1ccc(C2CC(=O)c3cnc(N4CCN(Cc5ccc6c(c5)OCO6)CC4)nc3C2)cc1OC (stereo not drawn) | -0.9% [at 4.4 µM]
13 | COc1ccc(-c2nc(N3CCN(Cc4ccc(Cl)cc4)CC3)[nH]c(=O)c2C#N)cc1 | -5.9% [at 5.1 µM]
14 | COc1ccc(-c2cn3cccnc3n2)cc1NC(=O)CSCc1ccccc1 | -0.7% [at 5.5 µM]
15 | CCOc1ccc(C(=O)Nc2cc(-c3cn4cccnc4n3)ccc2OC)cc1 | -6.6% [at 5.7 µM]
16 | CCN1CCN(c2nc(-c3ccc(Cl)cc3)cc(C(F)(F)F)n2)CC1 | -3.5% [at 6 µM]
17 | COc1cccc(-c2cc(C(F)(F)F)nc(N3CCN(c4ccccc4OC)CC3)n2)c1 | -2.3% [at 5 µM]

Row | Compound | inhibition
18 | Cc1ccc2nc(N3CCN(C(=O)CCCC(=O)O)CC3)nc(-c3ccccc3)c2c1 | -4.8% [at 5.3 µM]
19 | Cc1ccc2nc(N3CCN(C(=O)CC4(CC(=O)O)CCCC4)CC3)nc(-c3ccccc3)c2c1 | 0.5% [at 4.7 µM]
20 | O=C(c1ccccc1)N1CCN(c2nc(-c3ccccc3)c3ccccc3n2)CC1 | 1.8% [at 5.6 µM]
21 | CN1CCN(c2nc(-c3ccccc3)cc(C(F)(F)F)n2)CC1 | -5.9% [at 6.9 µM]
22 | COc1ccc(-c2cn3cccnc3n2)cc1NC(=O)C(C)Oc1ccccc1 (stereo not drawn) | 3.7% [at 5.7 µM]
23 | Cc1ccc2nc(N3CCN(c4ccccc4Cl)CC3)nc(-c3ccccc3)c2c1 | -6%
24 | O=C(O)CCC(=O)N1CCN(c2nc(-c3ccccc3Cl)c3cc(Br)ccc3n2)CC1 | 2.5% [at 4.4 µM]
25 | COc1ccc(-c2cn3cccnc3n2)cc1NC(=O)C1CCCCC1 | 3.2% [at 6.3 µM]
26 | CCOc1cc(C(=O)Nc2cc(-c3cn4cccnc4n3)ccc2OC)cc(OCC)c1OCC | 0% [at 4.7 µM]
27 | COc1ccc(-c2cc(C(F)(F)F)nc(N3CCN(C(c4ccccc4)c4ccccc4)CC3)n2)cc1OC | -2.6% [at 4.2 µM]
28 | O=C(O)CC1(CC(=O)N2CCN(c3nc(-c4ccccc4Cl)c4cc(Br)ccc4n3)CC2)CCCC1 | -1.2% [at 3.9 µM]
29 | CCCC(=O)Nc1cc(-c2cn3cccnc3n2)ccc1OC | 0.5% [at 7.2 µM]
30 | Cc1ccc(-c2cn3cccnc3n2)cc1NC(=O)C(C)C | 3.7% [at 7.6 µM]
31 | CC(C)(C)OC(=O)N1CCN(c2nc(-c3ccccc3)c3cc(Br)ccc3n2)CC1 | 3.5% [at 4.7 µM]
32 | CCC(=O)Nc1cc(-c2cn3cccnc3n2)ccc1OC | 5% [at 7.5 µM]
33 | FC(F)(F)c1cc(-c2ccc(Cl)cc2)nc(N2CCN(C(c3ccccc3)c3ccccc3)CC2)n1 | 2.8% [at 4.4 µM]
